Compound activity deposited in PubChem by several laboratories.
An excerpt weighted towards active compounds, which were near 3.9% of everything screened.
SARS 3CLpro inh-1 – SARS-CoV 3CLpro protease inhibition | recombinant SARS-CoV 3CLpro, quenched FRET peptide cleavage | inhibition, % at 6 µM | actives 0.14% (n = 290,000) | AID 1706; in the data active = inhibition above about 12%
BoNT A protease – inhibitors of Botulinum neurotoxin A light chain protease | multiplex microsphere protease substrate cleavage, flow cytometry | actives 0.17% (n = 360,000) | inhibition, % at 10 µM; also: plate controls were buffer without enzyme for full effect and enzyme alone for no effect
Anthrax LF inh2 – anthrax lethal factor protease inhibition | inhibition, % at 10 µM | multiplex microsphere protease cleavage assay, LF | actives 0.12% (n = 360,000) | P15917; also: plate controls were buffer without enzyme for full effect and enzyme alone for no effect
BoNT-F LC inh – blocks Botulinum neurotoxin F light chain protease; Multiplex microsphere protease cleavage assay, flow cytometry; inhibition, % at 10 µM; actives 0.22% (n = 360,000); in the data active = inhibition above about 35%, passing the limit was not always enough; inconclusive = no clear call, values can overlap the other calls; also: plate controls were buffer without enzyme for full effect and enzyme alone for no effect
DUSP3 inh – DUSP3 (human) phosphatase inhibition | AID 1654 | P51452 | recombinant VHR phosphatase, pNPP absorbance | inhibition, % at 13.3 µM | actives 0.52% (n = 290,000); in the data active = inhibition above about 50%
Target sequence (P51452 whole entry, looked up): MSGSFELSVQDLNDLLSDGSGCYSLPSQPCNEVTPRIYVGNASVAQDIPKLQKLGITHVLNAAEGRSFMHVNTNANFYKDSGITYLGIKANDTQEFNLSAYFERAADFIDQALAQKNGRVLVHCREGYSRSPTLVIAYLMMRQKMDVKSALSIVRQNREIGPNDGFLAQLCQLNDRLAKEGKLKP
Autofluor counter – flagged as autofluorescent in microsphere protease counterscreen. compound autofluorescence counterscreen, microsphere flow cytometry; stronger effect = higher value. fluorescence intensity (no concentration beside the values). actives 3.1% (n = 360,000); in the data active = fluorescence intensity above about 16000; inconclusive = no clear call, values can overlap the other calls
SARS 3CLpro inh-2 – SARS 3CLpro inhibition, confirmation assay | shares compounds with SARS 3CLpro inh-1 | QFRET protease activity assay | inhibition, % at 6 µM | actives 36% (n = 380); in the data active = inhibition above about 13%
The depositor's hits bear a star; u = inconclusive; x = not tested or not shown. Rule as the data show it, unless noted: active = inhibition above about 30%; inconclusive = no clear call, values can overlap the other calls; inactive = below that.

SMILES | SARS 3CLpro inh-1 | BoNT A protease | Anthrax LF inh2 | BoNT-F LC inh | DUSP3 inh | Autofluor counter | SARS 3CLpro inh-2
COc1nc(C)cc(C)c1S(=O)(=O)c1ccccc1C | 2.6 | 0.1 | -6.6 | u | 11.3 | 4615 | x
CCOc1ccc(NC(=O)C2CCCN(S(=O)(=O)c3ccc4c(c3)CCCN4C(C)=O)C2)cc1 (configuration not stated) | 4.5 | -0.8 | 0.9 | -7.2 | 12.8 | 4578 | x
CC(=O)N(c1ccc(C(F)(F)F)cc1)S(=O)(=O)c1ccc(N2C(=O)CCC2=O)cc1 | 12.6* | 2.8 | 3.2 | -5.8 | 0.3 | 4709 | 1.1
O=C(COC(=O)CCc1c[nH]c2ccccc12)NC(c1ccccc1)c1ccccc1 | 13.1* | -0.5 | -0.4 | -3.2 | 17.7 | 2360 | 0.8
COc1cc(CN2CCC(n3nccc3NC(=O)C3CC3)CC2)cc(OC)c1 | -4.7 | 1.2 | -0.3 | 8.0 | 27.2 | 5923 | x
Cc1cc(=O)oc2cc(OC(=O)c3ccco3)ccc12 | 28.9* | 0.5 | -2.3 | 2.2 | -14.5 | 4108 | 70.0*
O=C(NCCc1c[nH]c2ccccc12)/C(=C\c1cccs1)NC(=O)c1ccccc1 | 9.1 | -0.2 | 1.1 | -6.4 | -3.8 | 2605 | x
CCOc1ccc(N(Cc2cc3ccc(C)cc3[nH]c2=O)S(=O)(=O)c2ccccc2)cc1 | 13.0* | 1.7 | -2.4 | -2.4 | 29.8 | 4345 | 6.4
C[C@@]12C(=O)N(c3cccc(F)c3)C(=O)N1[C@H](c1ccc(F)cc1)[C@@H]1C(=O)N(C3CCCCC3)C(=O)[C@@H]12 | 13.5* | 0.2 | 6.3 | 0.7 | 1.1 | 3742 | 5.8
[O-]c1c[n+](-c2ccc(-[n+]3cc([O-])on3)cc2)no1 | -0.2 | 0.3 | -1.8 | 4.2 | 10.6 | 2649 | x
CN(C)S(=O)(=O)NCCNC(=O)c1cc(OCC(F)(F)F)ccc1OCC(F)(F)F | -6.6 | 0.3 | 1.1 | -0.2 | 17.9 | 2622 | x
Cc1ccc(C)c(N2CCN(C(=O)CCS(=O)(=O)c3ccc4c(c3)NC(=O)C(C)S4)CC2)c1 (configuration not stated) | 12.9* | -0.4 | -3.3 | -3.3 | -6.0 | 4568 | 3.4
Cc1cc(C)cc(NS(=O)(=O)c2ccc3[nH]cc(C(=O)N4CCc5ccccc54)c(=O)c3c2)c1 | 13.9* | -0.5 | -0.1 | -5.2 | -1.6 | 2535 | -1.7
O=C(Cn1nnc2ccccc21)N/N=C\c1cccs1 | 13.7* | 0.8 | -0.9 | -1.9 | 7.4 | 2006 | 16.5*
N#Cc1ccc(-c2nc3ccc(Br)cn3c2Cc2ccccc2)cc1 | x | 1.8 | 5.0 | 1.2 | x | 3523 | x
COc1ccccc1-n1c(C)c(C(=O)O)c2cc(OC)c3ccccc3c21 | 13.7* | -2.5 | -0.3 | 8.5 | -23.8 | 3800 | 9.8
COc1ccc(C)cc1NC(=O)CSc1nc2scc(C)c2c(=O)[nH]1 | 12.8* | -0.1 | -4.9 | -4.4 | -7.2 | 6691 | 2.8
CC(=O)Nc1cccc(-c2ccnc3c2CC(C(=O)NCc2ccc(F)c(F)c2)O3)c1 (configuration not stated) | x | 0.6 | -1.6 | -2.1 | x | 2754 | x
Cc1ccc(C2C3=C(CC(C)(C)CC3=O)Nc3onc(C)c32)cc1 (configuration not stated) | 14.9* | 0.0 | -2.4 | 8.0 | -6.4 | 2669 | -3.5
COc1ccc(-c2n[nH]c(C(F)(F)F)c2-c2cc3ccccc3o2)c(O)c1 | 13.9* | 0.7 | -16.7 | -15.8 | 8.1 | 4743 | 9.2
COc1ccccc1CCNC(=O)C(=O)NCC1OCCN1S(=O)(=O)c1ccc2c(c1)OCCO2 (configuration not stated) | 12.9* | 2.0 | -5.6 | -8.2 | -3.0 | 5276 | -1.1
CCN1CCN(Cc2c(O)ccc3c2O/C(=C\c2ccccc2)C3=O)CC1 | -0.1 | 0.3 | 3.3 | 1.1 | 17.9 | 2614 | x
CN(Cc1ccc(F)cc1)S(=O)(=O)c1nnc(NC(=O)c2ccccc2Br)s1 | 12.7* | -0.8 | -1.1 | -2.4 | -22.1 | 4484 | 2.3
O=S1(=O)CC(N2CC=CC2)CN1Cc1cn(Cc2cccc(C(F)(F)F)c2)nn1 (configuration not stated) | x | -0.7 | -1.5 | -1.6 | x | 4137 | x
CCN(c1ccccc1)S(=O)(=O)c1nnc(NC(=O)c2ccccc2OC)s1 | 12.7* | 0.0 | 2.2 | -7.7 | 9.5 | 5776 | 6.1
SMILES | SARS 3CLpro inh-1 | BoNT A protease | Anthrax LF inh2 | BoNT-F LC inh | DUSP3 inh | Autofluor counter | SARS 3CLpro inh-2
COc1ccc(OC)c(C(C)NC(=O)c2ccc(Br)cc2)c1 (configuration not stated) | -0.4 | 1.4 | 3.0 | 1.9 | -1.2 | 9972 | x
COc1ccccc1/C=C/C(=O)c1cc(Br)ccc1OC(=O)c1ccco1 | 14.8* | -0.6 | -7.1 | -11.4 | x | 4220 | 50.0*
COc1ccc([N+](=O)[O-])cc1NC(=O)CCSCCc1ccccn1 | 1.6 | 0.3 | -1.2 | 0.5 | 28.7 | 5894 | x
CCCCOCCCNC(=O)C[C@@H]1C[C@@]2(C(=O)OC)CCCCC=C2N(Cc2cccc3ccccc23)C1=O | x | -0.3 | -4.6 | -6.6 | x | 5633 | x
COc1ccc(Cc2nc(-c3ccc(Cl)cc3)no2)cc1 | 1.6 | -1.1 | -4.0 | -1.6 | 18.2 | 9633 | x
Cc1ccc(N(C(=O)c2snc(C(N)=O)c2N)C(C(=O)NCCC(C)C)c2ccco2)cc1 (configuration not stated) | 7.1 | 0.2 | -3.2 | -3.4 | 24.9 | 4285 | x
Cc1ccc(-n2nnnc2SCC(=O)NC(C(=O)O)(c2ccccc2)c2ccccc2)cc1C | 14.2* | -0.5 | 1.6 | -3.1 | -4.6 | 2222 | 4.2
CC(C)(C)c1ccc(C(=O)Cn2cnnc2C#N)cc1 | -1.3 | 0.2 | -2.5 | 23.6 | 14.1 | 3621 | x
Cc1cccc(N2CCN(C(=O)c3cc(=O)[nH]c4ccccc34)CC2)c1C | 41.3* | -0.8 | -6.1 | -2.3 | 18.1 | 5296 | 55.1*
Cc1ccc(NC(=O)CSc2ncn(-c3ccccc3)n2)cc1C | 2.8 | 2.8 | 1.6 | 2.4 | 13.3 | 15505 | x
Cc1ccccc1NC(=O)CN1C(=O)NC2(CCCCCCC2)C1=O | x | -4.7 | 0.7 | 0.3 | x | u | x
CC(C)(C)OC(=O)[C@H](Cc1ccccc1)NC(=O)c1[nH]cnc1C(=O)N[C@@H](Cc1ccccc1)C(=O)OCc1ccccc1 | 12.7* | -0.7 | -6.5 | -1.6 | 20.5 | 3683 | 4.8
CC1CC(C)CN(C(=O)c2ccc3c(=O)n(Cc4ccc5c(c4)OCO5)c(=S)[nH]c3c2)C1 (configuration not stated) | 1.6 | 3.1 | -11.7 | 10.6 | 14.0 | u | x
CCc1cc(=O)oc2cc(OC(=O)c3ccco3)ccc12 | 68.3* | 0.6 | -0.4 | 8.3 | 6.2 | 5562 | 71.5*
CC1(C)C2CC=C(/C=N/NC(=S)Nc3cccnc3)C1C2 (configuration not stated) | 15.3* | 0.6 | 3.4 | -6.9 | 28.2 | 4456 | 38.7*
Cc1nc(-c2ccc(S(=O)(=O)N3CCN(c4ccccc4)CC3)cc2)co1 | 12.4* | 0.3 | -1.8 | 2.3 | -9.7 | 4288 | 1.7
CCc1nnc(NS(=O)(=O)c2ccc(NC(=O)/C=C/c3ccccc3Cl)cc2)s1 | 13.1* | -0.3 | 1.5 | -0.6 | 30.2 | 4886 | 10.0
